The values that follow come from PubChem BioAssay (NCI).

Test systems include T-47D breast; BT-549 breast; MDA-MB-435 melanoma; MCF7 breast; HCT-116 colon; HCC-2998 colon; KM12 colon; SW-620 colon.
Assay in all cases: NCI-60 one-dose screen, 48 h (100 = growth as untreated, 0 = no growth, -100 = all killed)
Common to all, as to conditions: 10 µM unless noted

This is part of a sample that, as a whole, favours compounds with a hit. Of some 83,000 tested, about 20% had one in any assay.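 Method: cells in 96-well plates; compound added at one concentration; 48 h incubation; percent growth measured; values under 10 scored active.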 Values without a mark were called inactive. Active and inactive are the calls of the source.

On to `COc1c(C(C)=O)c(OCCCCOc2c(C(C)=O)c(OC)c3ccoc3c2OC)c(OC)c2occc12`, for which the growth in the assay with T-47D breast was 23%; in the assay on BT-549 breast, 98.8%; with MDA-MB-435 melanoma, 57.9%; in the assay with MCF7 breast, 64.4%; with HCT-116 colon, 78%; with HCC-2998 colon it was 76.7%. Moreover, the growth in the assay with KM12 colon is 50.4%.

As for `N/C(=N\c1nc2ccccc2[nH]1)NC(=O)Cc1cccc2ccccc12`, the growth was 71.4% in the assay with T-47D breast; 85.3% in the assay on BT-549 breast; 94.3% with MDA-MB-435 melanoma; 59.4% with MCF7 breast; 67.4% in the assay with HCT-116 colon; 103% in the assay on HCC-2998 colon. In addition, in the assay with KM12 colon, the growth was 82%.

Consider `CC1(C)CC[C@]2(C(=O)O)CC[C@]3(C)[C@H](CC[C@@H]4[C@@]5(C)CCC(=O)C(C)(C)[C@@H]5CC[C@]43C)[C@H]2[C@H]1OC(=O)C(F)(F)F`, for which the growth was -25.2% [100 µM] (active) in the assay with T-47D breast; -70% [100 µM] (active) with BT-549 breast; -69.3% [100 µM] (active) with MDA-MB-435 melanoma; -64.9% [100 µM] (active) in the assay on SW-620 colon; -66.3% [100 µM] (active) in the assay on HCT-116 colon; -93.7% [100 µM] (active) in the assay on HCC-2998 colon. Besides, the growth with KM12 colon was -75.7% [100 µM] (active).

As for `CCOC(=O)C1=C(C(=O)c2ccc(Br)cc2)C(c2ccc(Br)cc2)NC(=S)N1` (stereo not drawn), the growth is 94.5% in the assay with T-47D breast; 101% with BT-549 breast; 107% in the assay with MDA-MB-435 melanoma; 102% with MCF7 breast; 89.8% with HCT-116 colon; 106% with HCC-2998 colon. For the same compound, the growth in the assay on KM12 colon was 97.5%.

In the case of `CCOC(=O)Nc1ccc2c(c1)/C(=N\NC(=S)NC)c1ccccc1-2`, the growth was 66.7% in the assay with T-47D breast; 94% with BT-549 breast; 93.6% in the assay on SW-620 colon; 74.6% in the assay with MCF7 breast; 87.6% in the assay on HCT-116 colon; 88.2% in the assay with HCC-2998 colon. The growth with KM12 colon is 71%.

Take `Nc1cc(NN=C(c2ccc(O)cc2)c2ccc(O)cc2)c([N+](=O)[O-])cc1[N+](=O)[O-]`: the growth with T-47D breast is -55.9% (active); with BT-549 breast it was 102%; with MDA-MB-435 melanoma it was 96.5%; in the assay with SW-620 colon, 101%; in the assay with HCT-116 colon, -61.8% (active); in the assay with KM12 colon, 71.5%.

As for `COc1ccc(OC)c([N+](=O)[O-])c1C(=O)CNC(C)=O`, the growth is 103% with T-47D breast; 84.5% with BT-549 breast; 103% with MDA-MB-435 melanoma; 92.7% with MCF7 breast; 106% in the assay with HCT-116 colon; 101% with HCC-2998 colon. Further, the growth with KM12 colon was 106%.

Consider `COc1ncnc2c(-c3ccccc3)cn(COCc3ccccc3)c12`, for which the growth in the assay on T-47D breast is 14%; in the assay on BT-549 breast, 36.6%; with MDA-MB-435 melanoma, 29.7%; in the assay with SW-620 colon, 67.4%; in the assay with HCT-116 colon, 41.7%; with HCC-2998 colon, 70%. For the same compound, in the assay with KM12 colon, the growth was 42.5%.

For `CC(=O)CC(=O)SC1=NCCS1`, the growth is 104% in the assay on T-47D breast; 116% in the assay on BT-549 breast; 106% in the assay on MDA-MB-435 melanoma; 108% in the assay with MCF7 breast; 116% in the assay on HCT-116 colon; 112% in the assay with HCC-2998 colon. The growth in the assay with KM12 colon was 102%.

As for `O=c1[nH]c2cc(Cl)c(Cl)cc2n2cc3ncccc3c12`, the growth in the assay with T-47D breast was 49%; in the assay on BT-549 breast it was 109%; with MDA-MB-435 melanoma it was 87%; in the assay with MCF7 breast, 30.4%; in the assay with HCT-116 colon, 71.1%; in the assay with HCC-2998 colon, 88%. Further, the growth in the assay on KM12 colon was 78.4%.

For the compound `CC(C)=CC/C=C(/C)[C@H]1CC[C@]2(C)[C@@H]1CC[C@@H]1[C@@]3(C)CCCNC(C)(C)[C@@H]3CC[C@]12C`, the growth in the assay on T-47D breast was -50.9% [100 µM] (active); in the assay on BT-549 breast, -54.9% [100 µM] (active); in the assay with MDA-MB-435 melanoma it was -75.4% [100 µM] (active); in the assay with MCF7 breast, -54.6% [100 µM] (active); in the assay with HCT-116 colon, -61% [100 µM] (active); in the assay with HCC-2998 colon, -50.5% [100 µM] (active). Further, the growth in the assay with KM12 colon is -57.4% [100 µM] (active).

As for `CCCOc1ccc(-c2nc(-c3ccc(N)cc3)cs2)cc1`, the growth in the assay on T-47D breast was 84.9%; with MDA-MB-435 melanoma, 107%; with SW-620 colon it was 113%; in the assay on MCF7 breast, 86%; with HCT-116 colon it was 95.5%; with HCC-2998 colon, 114%. Further, the growth in the assay with KM12 colon was 115%.

Regarding `CCc1ccc(-c2ccc(COc3ccc(CC4SC(=O)NC4=O)cc3)cc2)cc1` (stereo not drawn), the growth was 41% with T-47D breast; 57.9% in the assay with MDA-MB-435 melanoma; 80.7% with SW-620 colon; 59.1% in the assay on MCF7 breast; 51% in the assay with HCT-116 colon; 89.6% in the assay on HCC-2998 colon. The growth in the assay on KM12 colon is 64%.

With `C/C=C/C1OC23CCCCC2C(C#N)(C(=N)O3)C1(C#N)C#N` (stereo not drawn), the growth in the assay with T-47D breast was 84.9%; in the assay with MDA-MB-435 melanoma, 91.8%; with SW-620 colon, 92.9%; in the assay with MCF7 breast it was 86.2%; in the assay on HCT-116 colon, 94.2%; in the assay with HCC-2998 colon, 109%. In the assay with KM12 colon, the growth is 96.3%.

Consider `CCCCCn1sc(=O)n(Cc2ccc(CNC(=O)OCc3ccc4cccc(O)c4n3)cc2)c1=O`, for which the growth with T-47D breast is -47.3% (active); with MDA-MB-435 melanoma, -70.1% (active); in the assay with SW-620 colon it was -48.5% (active); in the assay on MCF7 breast, 0.802% (active); in the assay with HCT-116 colon, -76.9% (active); in the assay on HCC-2998 colon, 5.53% (active). In addition, in the assay with KM12 colon, the growth was 11.8%.

With `CN(Cc1cccc(C(F)(F)F)c1)C(=O)[C@@H](CC(=O)N1CCC(N2CCCCC2)CC1)N1C(=O)[C@@H](N2C(=O)OC[C@@H]2c2ccccc2)[C@H]1/C=C/c1ccccc1`, the growth is 76.3% in the assay on T-47D breast; 73.1% with MDA-MB-435 melanoma; 93.2% in the assay on SW-620 colon; 65.4% in the assay on MCF7 breast; 85.2% with HCT-116 colon; 91.9% with HCC-2998 colon. The growth in the assay on KM12 colon is 102%.

As to `C#CCOc1ccc(C2=NN(CC3CC3)C3N=C(Cl)c4ncn(CC5CC5)c4N23)cc1OCC#C` (stereo not drawn), the growth in the assay on T-47D breast is 28.2%; with MDA-MB-435 melanoma, 80.8%; with SW-620 colon it was 91.8%; with MCF7 breast it was 78.8%; with HCT-116 colon it was 80.5%; in the assay on HCC-2998 colon, 119%. Besides, the growth with KM12 colon was 46.6%.
